Bioassay records: PubChem BioAssay, National Center for Advancing Translational Sciences (NCATS)
BAZ2B inh – BAZ2B (human) inhibition; Q9UIF8; AlphaScreen BAZ2B-H3K14Ac peptide displacement; Potency, µM (series often up to 114 µM), for inactives: at the top dose activity change, negative = inhibition, most hits filed as inhibitors; 4.4% of 360,000 active; AID 504333; note: % is set by controls: 0 for no effect and ±100 for the full control effect; nearly all actives have a fitted effect of over 60% in size
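AlphaScreen displacement: compounds (up to 110uM) incubated 30 min at room temperature with a preformed 50 nM BAZ2B/50 nM biotinylated H3K14Ac peptide complex in PBS pH 7.4 with Tween-20. Donor and acceptor beads at 10 ug/mL final added, 20 min light-protected before reading.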
JMJD2A Tudor – JMJD2A Tudor domain (human) inhibition. AlphaScreen JMJD2A-Tudor / H3K4me3 peptide binding. Potency, µM (doses to about 114 µM), for the others: at the top dose activity change, negative = inhibition, most hits filed as inhibitors. 4.4% of 390,000 active; note: % is set by controls: 0 for no effect and ±100 for the full control effect; nearly all actives have a fitted effect of over 50% in size
G9a block – blocks human histone lysine methyltransferase G9a; Q96KQ7; G9a H3K9 monomethylation, AlphaScreen, 2 h; Potency, µM (series often up to 102 µM), without a hit: top-dose activity, negative = inhibition, usual class: inhibitors; 8.8% of 350,000 active; note: % is set by controls: 0 for no effect and ±100 for the full control effect; nearly all actives have a fitted effect of over 75% in size
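Methyltransferase reactions run at room temperature for 2 h (20 nM enzyme, 500 nM biotin-H3K9 peptide, 20 uM SAM) after a 15 min compound preincubation; product detected by AlphaScreen beads and anti-H3K9me1 antibody.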
PLK1 PBD block – inhibitors of human PLK1 polo-box domain binding | P53350 | Plk1 PBD binding of FITC phosphopeptide, fluorescence polarization | Potency, µM, for the others: max response, negative = inhibition, actives largely listed as inhibitors | 2.8% of 360,000 active; note: series mostly up to about 57 µM; % is set by controls: 0 for no effect and ±100 for the full control effect; nearly all actives have a fitted effect of over 65% in size
ALOX12 inh – ALOX12 (human) lipoxygenase inhibition | Potency, µM (titrated, usually from 108 µM), for inactives: top-dose activity change, negative = inhibition, most hits filed as inhibitors | purified 12hLO, xylenol orange hydroperoxide absorbance | P18054 | AID 1671190 | 1.1% of 580,000 active; note: % is set by controls: 0 for no effect and ±100 for the full control effect
Target sequence (P18054 whole entry, looked up): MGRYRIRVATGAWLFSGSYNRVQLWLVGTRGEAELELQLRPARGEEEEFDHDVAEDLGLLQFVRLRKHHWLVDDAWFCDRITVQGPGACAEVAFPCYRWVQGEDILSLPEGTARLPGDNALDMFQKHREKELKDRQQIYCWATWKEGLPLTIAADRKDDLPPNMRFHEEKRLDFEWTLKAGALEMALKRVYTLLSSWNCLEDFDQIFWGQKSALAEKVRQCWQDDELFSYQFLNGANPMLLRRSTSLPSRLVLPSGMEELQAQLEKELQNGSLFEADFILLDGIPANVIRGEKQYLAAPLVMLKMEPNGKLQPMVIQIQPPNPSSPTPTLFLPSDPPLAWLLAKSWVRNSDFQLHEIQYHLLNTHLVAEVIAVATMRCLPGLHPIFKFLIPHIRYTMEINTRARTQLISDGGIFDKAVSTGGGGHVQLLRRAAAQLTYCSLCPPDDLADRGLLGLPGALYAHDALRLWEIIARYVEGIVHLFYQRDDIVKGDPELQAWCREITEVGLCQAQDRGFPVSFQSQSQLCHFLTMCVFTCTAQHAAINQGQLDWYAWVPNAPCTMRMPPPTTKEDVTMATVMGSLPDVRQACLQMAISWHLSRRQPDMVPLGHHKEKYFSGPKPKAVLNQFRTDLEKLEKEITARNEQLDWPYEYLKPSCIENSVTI
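Hydroperoxide product was detected by ferrous iron/xylenol orange as the 573 to 405 nm absorbance ratio. Arachidonic acid at 40 uM (final) was turned over for 30 min at room temperature by 150 nM human 12hLO, pH 7.0 Hepes buffer, after 15 min compound preincubation.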
HP1b binding inh – inhibitors of HP1-beta chromodomain binding to methylated histone tails | AlphaScreen HP1-beta / biotin-H3K9me3 peptide binding | Potency, µM (top dose mostly 114 µM), for inactives: top-dose activity change, negative = inhibition, actives largely listed as inhibitors | 0.56% of 390,000 active; note: nearly all actives have a fitted effect of over 70% in size
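AlphaScreen: HP1-beta (50 nM) preformed 30 min with biotin-H3(1-18)K9me3 peptide (50 nM) in PBS pH 7.4, 0.01% Tween-20. Compound added for 30 min at RT, then streptavidin donor/nickel chelate acceptor beads (10 ug/mL) for 30 min.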
Starred values were filed as active, the others as inactive; u = inconclusive; x = not tested or not shown; [ ] = remark or other dose. Sampled rows, rich in hits. Any-hit rate of the full collection: about 9%. Calls come from the whole dose curve; as a rule, active = well fitted curve in the direction sought with a large enough effect; inconclusive = small, poorly fitted or top-dose-only effect, or another doubt; inactive = no such curve, though single readings can be large; an effect the other way counts as inactive or inconclusive. Potency is the fitted concentration of half-maximal effect.

SMILES | BAZ2B inh | JMJD2A Tudor | G9a block | PLK1 PBD block | ALOX12 inh | HP1b binding inh
CC(C)C[C@H](NC(=O)c1[nH]cnc1C(=O)N[C@@H](C)C(=O)OCc1ccccc1)C(=O)OCc1ccccc1 | x | -31% | x | -9% | 27% | 37%
O/N=C/c1ccccc1OCc1ccccc1Cl | -5% | -3% | 3%[59 µM] | -1% | -30% | 30%
CC1=NN(c2ccccc2)C(=O)/C1=C\N1CC(C)OC(C)C1 (stereo not given) | u | -30% | 79µM* | -8% | -29% | 14%
COc1ccc(N2CCN(C(c3cc(OC)ccc3OC)c3nnnn3Cc3ccco3)CC2)cc1 (stereo not given) | 45µM* | 50µM* | 16µM* | -18% | 22µM* | 16µM*
Cc1cc(C)c(C(=O)COC(=O)c2ccc([N+](=O)[O-])o2)cc1C | x | -22%[11.4 µM] | u | -14% | -17% | -19%
Cc1ccc(S(=O)(=O)Nc2c(C(=O)O)[nH]c3ccccc23)c(C)c1 | u | 56µM* | u | 27µM* | 28% | u
CN(C)S(=O)(=O)c1cccc(NC(=O)c2cc(-c3cccs3)nn2-c2ccccc2)c1 | -31% | -6% | -35%[59 µM] | -1% | -19% | 22%
Cc1nn(C(C)C(=O)NNC(=S)Nc2ccc(F)cc2)c(C)c1[N+](=O)[O-] (stereo not given) | 0% | -16% | 45µM* | 0% | 20% | 17%
CCC1=C2CC[C@H]3C(=O)N(c4ccccc4)C(=O)[C@H]3[C@H]2[C@@]2(C)C(=NCC3CC3)OC(=O)N2C1=O | 4% | 0% | -8%[12.7 µM] | -1% | 17% | 35%
O=C(Cc1sc(Nc2ccccc2)nc1-c1ccccc1)NCc1ccccn1 | -38% | u | 35µM* | -18% | 6% | -17%
Cc1ccc(NC(=O)c2sc3nc(CCl)[nH]c(=O)c3c2C)c(C)c1 | -20% | -29% | 35µM* | u | -22% | 29%
Cc1ccc2nc(SCC(=O)NC3CCCCC3)nc(=O)n2c1 | -4% | -10% | -1% | 4% | -22% | 32%
CCCCC(c1nnnn1CS(=O)(=O)c1ccc(C)cc1)N1CCN(C)CC1 (stereo not given) | -26% | u | 0% | 21µM* | u | 4%
O=C(CSc1oc(-c2ccccc2)nc1S(=O)(=O)c1ccccc1)NCC1CCCO1 (stereo not given) | -16% | -18% | -10% | -1% | 133% | 16%
O=C(Nc1ccc2[nH]c(=S)sc2c1)c1ccccc1 | -37% | -32% | 5.6µM* | u | u | -5%
COc1cccc(COC(=O)C2CC(=O)N(Cc3ccc(C)cc3)C2)c1OC (stereo not given) | 9% | -9% | 0% | -7% | 2% | 24%
CSc1nc2ccc3nc(NC(=O)c4ccc(C)cc4)sc3c2s1 | 4% | -20% | -11%[59 µM] | -2% | 11%[57.4 µM] | 51%
COCCN(C(=O)CSc1nc(N)cc(=O)[nH]1)c1c(N)n(Cc2ccccc2)c(=O)[nH]c1=O | 9% | -11% | 50µM* | 7% | u | 14%
CC(=O)N/C(=C/c1ccccc1)C(=O)N1CCCCC1 | -1% | -10% | 50µM* | 3% | -2% | 19%
Cc1ccc2nsnc2c1NC(=O)COc1ccc(Cl)cc1 | x | x | x | x | 8% | x
N#Cc1ccccc1Sc1ccccc1C(=O)NC1CCCc2ccccc21 (stereo not given) | x | x | x | x | 15% | x
COc1ccc(OC)c(/C=N/NC(=O)CNC(=O)c2cccc3ccccc23)c1 | -19% | -9% | 36% | -1% | 72% | 12%
Cn1nc2n(c1=O)CCN(S(C)(=O)=O)CC2 | x | x | x | x | 7% | x
COc1ccc(-c2nnc3sc(NC(=O)C4CCCCC4)nn23)cc1OC | x | x | x | x | 14% | x
COc1ccc(N=C2C(=O)Nc3ccc(C)c(Br)c32)cc1 | 6.3µM* | u | 11µM* | -17% | -30% | u
SMILES | BAZ2B inh | JMJD2A Tudor | G9a block | PLK1 PBD block | ALOX12 inh | HP1b binding inh
O=C(NC1CCCc2ccccc21)c1ccccn1 (stereo not given) | -3% | -3% | -10% | 1% | -19% | 17%
O=C(NCCn1c(-c2ccncc2)nc2ccccc21)[C@H]1CCCN1c1nc(CN2CCCCC2)cs1 | -9% | -5% | -2% | -2% | -1% | 49%
O=C1CSC(=S)N1N=Cc1ccc(Cl)cc1Cl | x | u | x | 0% | 35µM* | u
CCCOC(=O)C1=C(C)NC2=C(C(=O)CCC2)C1c1ccc(N(C)C)cc1 (stereo not given) | -51% | -32% | 40µM* | -6% | -28% | -7%
CCN(CC)CCCC(C)Nc1nccc2c(Cl)cccc12 (stereo not given) | x | -9% | x | -3% | -12% | 21%
COc1ccc(CCNc2nc(-c3sc(N)nc3C)cs2)cc1OC | 50µM* | 56µM* | u | -15% | -13% | u
O=C(NNS(=O)(=O)c1ccccc1)c1csc(-c2cccnc2)n1 | -4% | -9% | x | -6% | 0% | -3%
c1cncc(-c2cc(-n3ccnc3)ncn2)c1 | x | x | -39%[0.501 µM] | x | 45µM* | x
NC(N)=Nc1nc2ccccc2o1 | 3% | 13µM* | u | -9% | 2% | 20%[57 µM]
COc1ccc(N2CCN(CC(O)COCCOc3ccc(Br)cc3)CC2)cc1 (stereo not given) | 45µM* | -20% | 10µM* | 7% | u | 10%
CC(=O)c1ccc(NC2=C(N3CCOCC3)C(=O)c3ccccc3C2=O)cc1 | 28µM* | 40µM* | x | -16% | -19% | 28µM*
COc1ccc(C2C(C(C)=O)=C(O)C(=O)N2c2cccnc2)cc1OC (stereo not given) | u | 79µM* | u | 1% | 0% | 22%
CCn1c(CS(=O)Cc2ccc(Cl)cc2Cl)nnc1SCc1c(Cl)cccc1Cl (stereo not given) | 8% | -24% | 16µM* | -8% | 9% | 20%
CCSc1nnc(-c2ccc(S(=O)(=O)N3CCOCC3)cc2)n1C | -13% | u | -2% | -27% | -16% | 63%
COc1cc2c(cc1OC)CN(CC(=O)Nc1ccc(C)cc1)CC2 | -36% | -17% | u | -1% | u | 26%
CC(Sc1nc(N2CCOCC2)c2c(c1C#N)CC(C)(C)OC2)C(=O)O (stereo not given) | -12% | -6% | 50µM* | -12% | x | 18%
CCOC(=O)c1sc(N)nc1C(F)(F)F | x | -19% | x | 27µM* | -28% | u
COc1ccc(C/C(C)=N/Nc2nc(C)cc(=O)[nH]2)cc1 | -2% | -15% | 40µM* | -6% | 0% | 31%
O=C(N/N=C/c1cc([N+](=O)[O-])ccc1O)C1CC1 | -28% | -36% | 34%[59 µM] | 0% | 58% | 42%
N#CCOc1ccc2oc(-c3ccco3)cc(=O)c2c1 | 1% | x | -42% | x | x | x
CN(C)c1ccc(C2/C(=C(/O)c3ccccc3)C(=O)C(=O)N2CCCC(=O)O)cc1 (stereo not given) | -26% | u | u | 6% | -10% | 27%
O=C(c1cccnc1)N1CCCC(n2cc(-c3nc(-c4ccccc4)no3)nn2)C1 (stereo not given) | x | x | x | x | 40µM* | x
